The values below come from PubChem BioAssay (NCATS).

Each structure is given as a SMILES string. Values joined by “and” are separate entries in the source; they are usually repeats but may differ in a detail not shown here. Equal values may be shown once. Records with an inconclusive call do not appear. Active and inactive are the calls of the source. Calls follow the shape of the full dose curve.

Sequence of Thyroid hormone receptor beta (Homo sapiens) (P10828 whole entry, looked up): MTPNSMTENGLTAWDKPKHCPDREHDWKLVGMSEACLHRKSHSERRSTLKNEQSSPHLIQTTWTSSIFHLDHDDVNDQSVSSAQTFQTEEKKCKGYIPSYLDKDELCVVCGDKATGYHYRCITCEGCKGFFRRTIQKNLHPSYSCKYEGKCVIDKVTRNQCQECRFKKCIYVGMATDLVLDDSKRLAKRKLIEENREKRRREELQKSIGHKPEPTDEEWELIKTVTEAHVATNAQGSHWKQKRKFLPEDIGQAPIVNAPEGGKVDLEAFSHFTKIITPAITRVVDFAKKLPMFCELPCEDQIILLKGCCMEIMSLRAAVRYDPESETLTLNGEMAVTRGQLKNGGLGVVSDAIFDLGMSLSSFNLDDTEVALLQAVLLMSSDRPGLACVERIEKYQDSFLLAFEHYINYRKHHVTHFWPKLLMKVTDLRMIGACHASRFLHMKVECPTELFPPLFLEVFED

The first assay addresses Thyroid hormone receptor beta (Homo sapiens) (UniProt P10828). Put plainly: qHTS assay for small molecule agonists of thyroid hormone receptor beta signaling (AID 588545).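 Also: 0% = DMSO only and 100% = 10 nM T3.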 The following applies: TR-UAS-bla GripTite HEK 293, beta-lactamase ratio, agonist mode, 18 h, percent of T3 response, DMSO as zero; series mostly up to 76.7 µM; activation: at the top concentration. An outline of the steps: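 Efficacy and EC50 values derive from Hill fits of qHTS titration data, normalized to 10 nM T3 and DMSO-only wells. HEK 293 reporter cells were stimulated for 18 hrs at 37 C, with beta-lactamase activity measured by CCF4 fluorescence.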
Regarding `O=[N+]([O-])c1ccc(NCCO)c(OCCO)c1`, the “activation” value was -10.3% (inactive).
For the molecule `ClC/C=C/CCl`, the “activation” value is -16.5% (inactive).
With `Cc1cscn1`, the “activation” value was 5.83% (inactive).
As to `CCCCCCCN`, the “activation” value is -11% (inactive).
Consider `CC(C)(O)CCC(C)(C)O`, for which the “activation” value is 0.612% (inactive).
As for `Nc1cccc(S(=O)(=O)O)c1`, the “activation” value was -20% (inactive).
`O=Cc1c(Cl)cccc1Cl`: the “activation” value is -5.81% (inactive).
Turning to `Oc1c(Cl)ccc(Cl)c1Cl`, the “activation” value was 3.02% (inactive).
Regarding `COC(=O)CCCC(=O)OC`, the “activation” value is -18.9% (inactive).
Same read-out and setting: to `O=c1[nH][nH]c(=O)c2cc([N+](=O)[O-])ccc12` belongs -5.35% (inactive); to `C=Cc1ccccn1`, -4.79% (inactive); to `Nc1ccc([N+](=O)[O-])c(N)c1`, -20.7% (inactive).
`Nc1cccc(N)c1`: the “activation” value is -25.3% (inactive).
Still for that read-out and setting: to `CSc1ccc(C=O)cc1` belongs -14.2% (inactive).
With `Cc1ccc([N+](=O)[O-])c(N)c1`, the “activation” value is -23.1% (inactive).
Take `COc1ccc(N)c(OC)c1`: the “activation” value is -22.2% (inactive).
With `C=CCCCC`, the “activation” value is -7.78% (inactive).
With `C=CC(=O)NC(C)C`, the “activation” value was -3.36% (inactive).
Regarding `C/C(C=O)=C/c1ccccc1`, the “activation” value is -7.67% (inactive).
In the case of `CCCCCCCCN`, the “activation” value was -0.177% (inactive).
As for `C=CCCC`, the “activation” value was 2.67% (inactive).
The same measure, in the same setting: to `C=CCCCCCC` belongs -9.14% (inactive); to `Cc1ccccc1C=O`, 5.97% (inactive).
On to `CCN(CC)c1cccc(O)c1`, for which the “activation” value is -2.85% (inactive).
For `Cc1c(N)cccc1N`, the “activation” value is -4.73% (inactive).
Take `CC(=C/C=C/C(C)=C/C=C/C=C(C)/C=C/C=C(C)/C=C/C(=O)O)/C=C/C(=O)O`: the “activation” value was -12.9% (inactive).
For `Fc1ccccc1`, the “activation” value was -5.28% (inactive).
In the case of `NC(=S)NNC(N)=S`, the outcome was inactive.
Regarding `CCNc1cc(O)ccc1C`, the “activation” value was -6.46% (inactive).
On the same count and under the same terms, for `Cc1ccc(C#N)cc1` the value was -7.94% (inactive).
On to `c1ccc2n[nH]nc2c1`, for which the “activation” value is -19% (inactive).
For the molecule `Nc1cccc2c(=O)[nH][nH]c(=O)c12`, the “activation” value is 0.467% (inactive).
Turning to `Cc1c(N)cccc1[N+](=O)[O-]`, the “activation” value was -12.4% (inactive).
As to `O=C1OC(=O)c2c(Br)c(Br)c(Br)c(Br)c21`, the outcome was inactive.
With `CCCCC/C=C/C=C/C=O`, the outcome was inactive.
In the case of `O=Cc1cccc(Br)c1`, the “activation” value is -1.58% (inactive).
The same measure, in the same setting: to `O=Cc1ccc(CO)o1` belongs -3.58% (inactive).
Still for that read-out and setting: for `C=CCn1c(=O)n(CC=C)c(=O)n(CC=C)c1=O` the value was -13.9% (inactive); for `CCCCCCCCCCCCC1CO1` (stereo not given), -13.8% (inactive); for `Cc1ccc(C(=O)O)cc1`, -2.36% (inactive).

System in a further assay: not listed separately
Put plainly: qHTS assay for small molecule antagonists of retinoid X receptor alpha signaling (AID 588546).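 Also: cells stimulated with 9-cis-retinoic acid as agonist; % is scaled to controls: 0 for no effect and ±100 for the full control effect.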 The following applies: HEK293T RXRa-UAS-bla, beta-lactamase ratio, antagonist mode; measured here: W530 green channel, cytotoxicity proxy. An outline of the steps: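 Beta-lactamase reporter inhibition, read as CCF4 fluorescence ratio (ex 405, em 460/530 nm) after 2 h at RT. HEK293T UAS-bla cells, 2500/well, were stimulated with 9-cis-RA at 500 or 100 nM final alongside test compound for 18 h at 37 C.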
For orientation: qHTS replaces the single test concentration by a dilution series.
In the case of `O=[N+]([O-])c1ccc(NCCO)c(OCCO)c1`, the max response is -6.21%.
Take `ClC/C=C/CCl`: the max response is -5.15%.
As for `Cc1cscn1`, the max response was -2.99%.
Same read-out and setting: to `CCCCCCCN` belongs 3.38%; to `CC(C)(O)CCC(C)(C)O`, -5.49%.
On to `Nc1cccc(S(=O)(=O)O)c1`, for which the max response was -5.6%.
Turning to `O=Cc1c(Cl)cccc1Cl`, the max response is -5.87%.
Same read-out and setting: for `Oc1c(Cl)ccc(Cl)c1Cl` the value was 1.62%; for `COC(=O)CCCC(=O)OC`, -9.56%; for `O=c1[nH][nH]c(=O)c2cc([N+](=O)[O-])ccc12`, -8.03%.
Regarding `C=Cc1ccccn1`, the max response is -12.9%.
With `Nc1ccc([N+](=O)[O-])c(N)c1`, the max response is -1.48%.
On to `Nc1cccc(N)c1`, for which the max response came to 1.75%.
`CSc1ccc(C=O)cc1`: the max response was -1.24%.
As to `Cc1ccc([N+](=O)[O-])c(N)c1`, the max response is -20.5%.
In the case of `COc1ccc(N)c(OC)c1`, the max response is -0.758%.
Regarding `C=CCCCC`, the max response was -3.19%.
As to `C=CC(=O)NC(C)C`, the max response turned out to be 5.01%.
On the same count and under the same terms, for `C/C(C=O)=C/c1ccccc1` the value was 2.35%; for `CCCCCCCCN`, 2.38%; for `C=CCCC`, 2.87%.
On to `C=CCCCCCC`, for which the max response amounted to 0.804%.
As to `Cc1ccccc1C=O`, the max response turned out to be 9.24%.
`CCN(CC)c1cccc(O)c1`: the max response was 6.69%.
With `Cc1c(N)cccc1N`, the max response was -4.94%.
On the same count and under the same terms, to `CC(=C/C=C/C(C)=C/C=C/C=C(C)/C=C/C=C(C)/C=C/C(=O)O)/C=C/C(=O)O` belongs -2.63%; to `Fc1ccccc1`, -11.6%; to `NC(=S)NNC(N)=S`, -7.09%.
`CCNc1cc(O)ccc1C`: the max response is -2.01%.
In the case of `Cc1ccc(C#N)cc1`, the max response is -3.82%.
Still for that read-out and setting: to `c1ccc2n[nH]nc2c1` belongs -16.6%; to `Nc1cccc2c(=O)[nH][nH]c(=O)c12`, -2.09%; to `Cc1c(N)cccc1[N+](=O)[O-]`, -6.48%.
The same measure, in the same setting: to `O=C1OC(=O)c2c(Br)c(Br)c(Br)c(Br)c21` belongs -0.218% and -8.01%.
Consider `CCCCC/C=C/C=C/C=O`, for which the max response was -1.35% and -13.3%.
As for `O=Cc1cccc(Br)c1`, the max response was found to be 0.346%.
For the molecule `O=Cc1ccc(CO)o1`, the max response turned out to be 0.176%.
Still for that read-out and setting: to `C=CCn1c(=O)n(CC=C)c(=O)n(CC=C)c1=O` belongs -12.4%; to `CCCCCCCCCCCCC1CO1` (stereo not given), -6.03%.
As for `Cc1ccc(C(=O)O)cc1`, the max response is -2.83%.
